Measurements from PubChem BioAssay.
Activity calls are given as the source filed them.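 The calls were made as follows: active = RAM network inhibition above 8.4% in each of two replicates, 3 SD over the compound average; inconclusive = above 8.4% inhibition in only one replicate; inactive = 8.4% inhibition or less in each replicate.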

Experiment: RAM signaling pathway blockade in yeast – S. cerevisiae, Pdr1DBD-CYC8 efflux-inhibited sensitized strain, primary screen (AID 1298);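 also: 0% = DMSO untreated cells without growth and 100% = 10 µM 1-NA-PP1 full growth; higher means more yeast growth rescued from 5-FOA killing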
Details: S. cerevisiae cbk1-as DSE1-URA3 strain, 5-FOA growth OD615, 2 d; at 50 µM; active compounds read high

Compound	RAM network inhibition
O=C(Cn1c(=O)[nH]c2ccsc2c1=O)NC1CCCCC1	-1.43% (inactive)
Cc1cc(Nc2ccc(F)cc2Cl)n2nc(C)nc2n1	2.31% (inactive)
COc1ccc(C)cc1NC(=O)CSc1nnc(-c2ccc(C)cc2)o1	5.49% (inactive)
c1ccc(OCCOCCSc2ncccn2)cc1	3.21% (inactive)
Fc1cc2nc(-c3ccncc3)[nH]c2cc1F	2.24% (inactive)
Cc1cc(N)n2ncc(-c3cccc(Br)c3)c2n1	1.65% (inactive)
COc1cccc(-c2cc(C(=O)Nn3cnnc3)c3ccccc3n2)c1	3.38% (inactive)
CC(=O)C1C(c2ccc(O)cc2)NC(=O)NC1(O)C(F)(F)F (stereo not given)	4.56% (inactive)
O=C(O)c1ccc(CSc2nnc(-c3ccco3)o2)cc1	3.22% (inactive)
CC1Cn2c(nnc2-c2cccc(N)c2)S1 (stereo not given)	3.44% (inactive)
Cc1cccc(-n2c(Cc3cc(=O)[nH]c(=O)[nH]3)nnc2SC(C)C)c1	3.87% (inactive)
COc1ccc(C2(O)CCN(C(=O)c3ccc4c(c3)OCO4)CC2)cc1	0.72% (inactive)
O=C(Nc1cccc2c1CCCC2)c1ccc(Br)o1	9.1% (inactive)
CCCNC(=O)NCCc1c(C)[nH]c2ccccc12	1.69% (inactive)
CCCC(=O)NC(C)c1nc2ccccc2n1CC (stereo not given)	2.35% (inactive)
CCCN(CCC)S(=O)(=O)c1ccc(C(=O)NCc2ccc3c(c2)OCO3)cc1	4.05% (inactive)
CCCNc1nc2c(c(=O)n(C)c(=O)n2C)n1Cc1ccc(F)cc1	3.07% (inactive)
c1ccc(-c2ccccc2-n2cnnn2)cc1	0.51% (inactive)
COc1cccc(-c2nc(CS(=O)CC(=O)O)c(C)o2)c1 (stereo not given)	4.89% (inactive)
N=c1n(CCOc2ccccc2)c2ccccc2n1CCN1CCOCC1	-0.47% (inactive)

Compound	RAM network inhibition
COc1ccc(CCNc2ncnc3nc[nH]c23)cc1OC	1.46% (inactive)
CCSc1sccc1C1C(C#N)=C(N)N(c2cccnc2)C2=C1C(=O)CC(C)(C)C2 (stereo not given)	12.4% (inactive)
Cc1nc(CNS(=O)(=O)c2ccccc2F)cs1	-0.57% (inactive)
CC(=O)N(c1ccc(C)cc1)C1C=CS(=O)(=O)C1 (stereo not given)	7.21% (inactive)
CCc1cccc(C)c1NC(=O)C1CCCO1 (stereo not given)	3.57% (inactive)
Nc1nc2n(n1)C(c1ccccc1Cl)CC(c1ccc(F)cc1)N2 (stereo not given)	0.48% (inactive)
N#Cc1ccc(N2CCN(C(=O)c3cccc(F)c3)CC2)c(F)c1	0.57% (inactive)
CCn1ccc(C(=O)Nc2ccc(Cl)cn2)n1	3.03% (inactive)
CCOC(=O)c1cn(-c2ccccc2)nc1-c1cccnc1	7.28% (inactive)
CCOC(=O)c1c(C)n(C)c2ccc(OCC(O)CN(CC)CC)cc12 (stereo not given)	-0.57% (inactive)
O=C(NCCC1=CCCCC1)NC1CCCCC1	5.84% (inactive)
CC(=O)Nc1ccc(-n2c(C)c(C(C)=O)c(C(C)=O)c2C)cc1	4.97% (inactive)
COCCOC(=O)C1=C(C)NC2=C(C(=O)CC(C)(C)C2)C1c1ccc2c(c1)OCO2 (stereo not given)	2.6% (inactive)
CCOc1ccccc1Nc1ncnc2c1cnn2-c1ccccc1	5.59% (inactive)
O=C1NCCCC1C(=O)N1CCN(C(=O)c2ccco2)CC1 (stereo not given)	0.31% (inactive)
CCC(=O)NCCn1c(C)cc2ccccc21	-0.46% (inactive)
CCCCNC(=O)Nc1cc(C(=O)OC)ccc1C	7.5% (inactive)
CCOc1ccc(N=Cc2c(O)cc(C)oc2=O)cc1	1.99% (inactive)
CC(C)C(NS(=O)(=O)c1ccc2c3c(cccc13)C(=O)N2)C(=O)O (stereo not given)	3.8% (inactive)
Cc1ccc(NC(=O)c2cc(-c3cccc(O)c3)on2)cc1C	4.28% (inactive)
